Source: the OligoGym collection

Molecular target: PKLR
Test: pooled miR-30 sensor sort-seq; sequence = guide strand
Settings: shRNA
Also: reference of the scale not given here.

Sequence	sensor-assay potency score (higher = more potent)
TCAATTTTGCTGATGATCTTGA	0.666
TCGTGGTTCTCAATTTTGCTGA	-0.424
ATGCTCTCCAGCATCTGTGTGG	-1.11
TAATTGGACACAGACTTTCAGG	-0.61
TAGCTCCTCAAACAGCTGCCGG	-1.23
TCGCTTGTCTCTGCCCTCGTTG	-1.2
TGTGGCACAGACAACAGGCTTG	-0.0127
ATGGACTTTGCTAAGTCTCTTT	-0.987
TTGCTGATGATCTTGATGCCGT	-0.495

Molecular target: PLA2G4A
Test: as above
Settings: shRNA

Sequence	sensor-assay potency score (higher = more potent)
TGATTCATCATCACTGTCCGAG	0.0963
TAGTTCTTCATTAATCTCCTCT	0.214
TATCTTTTAACTTTCTGTGGTG	-0.296
TTTAAAGACATAGCACTCCTTC	-0.0879
TAAAGCTGAATCACTCACCAAG	-0.42
TTCTTCATTAATCTCCTCTGGC	-0.109
TTTGCTTCCAAATAAGTCGGGA	0.33
TATCACATCAATGTTGTTCAGA	0.0915
TACAAGGTTGACATATACCAGG	-0.86
TTGTCTGAAAGTCTTCTCCTGA	0.182
TTTGATAGTCACTTCCAGCATC	-0.254
TAGTCAGTGAATAACATTCATA	-0.999

Molecular target: PLA2G4F
Test: as above
Settings: shRNA

Sequence	sensor-assay potency score (higher = more potent)
TTGTTCTTGATAGCAGTGCATC	-1.66
TTGCAGGTAACAGATCCGGGGT	-0.679
TATATTTGCATGATGTGGCCAC	0.329
TTGCACATAGCAGTCGGCTTTG	-0.794
TAGAGTGTGGAGATGCACCAGG	-0.214
TAGTACTGTAGCCGCTCCGTGG	-1.01
TTTGTCGCTCCACACCTGGGGC	-1.27
TCGTCTGTGATATTCACACTGC	-0.569
TTGGCCACTATCCTAGTCTGGG	-0.525
TGAACTCGCACCACTCTGCAAA	-0.822
TTGTTCAGGACGTTGTATCGAC	0.0752
TTCTTGATAGCAGTGCATCCAG	-0.546

Molecular target: PLA2R1
Test: as above
Settings: shRNA

Sequence	sensor-assay potency score (higher = more potent)
TTTTTCACTATGAAATACCTTG	-0.37
TAAAAGATTAGAACCTTCCTTT	0.786
TTTTGTAACAGAATCCACCATG	0.0446
TAGTATCACAACCTACTTCTGC	-0.635
TAATGCACTGTTATCAGCCTGA	0.301
TTACTTTTAAATTTTATCCAGG	-0.532
TTGAGCATTCAACCAAACCATC	-1.81
